An excerpt weighted towards active compounds, which were near 7.3% of everything screened.
Rab9 promoter act – activates the Rab9 promoter | Huh7 Rab9 promoter-luciferase reporter, luminescence, 24 h | hit rate 2.8% among 320,000 | Potency, µM (titrated, usually from 9.22 µM), without a hit: top-dose activation, negative = inhibition, usual class: activators; also: % of control where 0% means no effect; nearly all actives have a fitted effect of over 60% in size
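Measured in stably transfected Huh7 cells bearing a Rab9 promoter–luciferase construct: 24 h compound treatment at 37 °C, followed by luminescence detection.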
NPC1 prom act – activators of NPC1 promoter; Huh7 NPC1 promoter luciferase reporter, 24 h; Potency, µM (doses to about 9.22 µM), for inactives: at the top dose activation, most hits filed as activators; hit rate 2.4% among 320,000; AID 485313; also: % of control where 0% means no effect; nearly all actives have a fitted effect of over 60% in size
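Luminescence from an NPC1 promoter-driven luciferase reporter in stably transfected Huh7 cells was measured after 24 h compound treatment at 37 °C, followed by 10 min ambient incubation with luciferase detection reagent.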
FLuc modulator – inhibits or activates purified firefly luciferase, miR-21 counter-screen; hit rate 6.9% among 360,000; purified FLuc, Km substrates, luminescence inhibition; Potency, µM (series often up to 57.5 µM), inactives show at the top dose activity change, negative = inhibition, actives largely listed as inhibitors; AID 588342; P08659;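 also: plate controls were vehicle for no effect and reference inhibitor for full effect; nearly all actives have a fitted effect of over 55% in size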
Target sequence (P08659 whole entry, looked up): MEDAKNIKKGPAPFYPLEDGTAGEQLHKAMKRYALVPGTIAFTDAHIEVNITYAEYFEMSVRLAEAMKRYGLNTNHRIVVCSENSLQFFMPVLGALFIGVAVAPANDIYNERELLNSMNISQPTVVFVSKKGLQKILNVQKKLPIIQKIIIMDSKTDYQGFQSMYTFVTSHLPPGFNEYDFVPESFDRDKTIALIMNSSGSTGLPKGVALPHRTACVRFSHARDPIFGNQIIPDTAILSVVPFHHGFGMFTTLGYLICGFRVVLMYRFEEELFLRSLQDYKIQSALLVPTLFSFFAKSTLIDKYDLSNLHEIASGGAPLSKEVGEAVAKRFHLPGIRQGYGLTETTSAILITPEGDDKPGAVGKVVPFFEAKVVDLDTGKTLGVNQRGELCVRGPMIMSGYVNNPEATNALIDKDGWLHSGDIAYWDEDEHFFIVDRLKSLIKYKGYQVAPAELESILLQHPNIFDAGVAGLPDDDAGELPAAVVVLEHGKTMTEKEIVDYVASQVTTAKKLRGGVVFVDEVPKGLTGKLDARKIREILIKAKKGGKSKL
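Purified P. pyralis luciferase (10nM final) with 10uM D-luciferin and 10uM ATP (Km levels) in 50mM Tris acetate pH 7.5, 10mM Mg acetate, 0.01% Tween-20, 0.05% BSA; qHTS 6-point titration, ~60 µM downward; luminescence read.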
SMN2 splice enh – SMN2 splice variant enhancement; HEK293 SMN2-luciferase splicing reporter, luminescence, 30-36 h; Potency, µM (doses to about 46.1 µM), for inactives: top-dose activity change, positive = activation, actives largely listed as activators; AID 1458; hit rate 2.8% among 210,000; also: % of control where 0% means no effect; nearly all actives have a fitted effect of over 55% in size
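HEK293 cells carry an SMN2 minigene-luciferase reporter in which exon 7 inclusion puts luciferase in frame. Cells were seeded at 2000 cells/well, attached for 10-12 hours, then exposed to compounds for 30-36 hours at 37C before ONE-Glo luminescence.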
KinaseGlo FLuc – blocks Kinase-Glo luciferase, a counter-screen artifact; Q27757; Kinase-Glo luciferase, ATP luminescence, 8 min; Potency, µM (doses to about 38.3 µM), for inactives: at the top dose activity change, negative = inhibition, usual class: inhibitors; hit rate 0.28% among 200,000; AID 1379; also: % is scaled to controls: 0 for no effect and ±100 for the full control effect; nearly all actives have a fitted effect of over 60% in size
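Substrate mix (final 50 mM imidazole pH 7.2, 50 mM KCl, 7 mM MgCl2, 10 uM ATP, 0.01% Tween 20, 0.05% BSA) plus pin-tool compound, then Kinase-Glo detection mix; 8 min ambient, luminescence read.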
ELG1 genotox – inducers of genotoxicity in HEK293T ELG1-luciferase cells; HEK293T ELG1-luciferase reporter, luminescence, 16 h; Potency, µM (highest dose often 46 µM), without a hit: top-dose activity change, positive = activation, hits mostly activators; hit rate 1.3% among 330,000; also: % of control where 0% means no effect; nearly all actives have a fitted effect of over 60% in size
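Screening used a luciferase reporter fused to human ELG1 in HEK293T cells. Luminescence was read on a CCD plate imager after 16 hr exposure and 30 min ONE-Glo incubation.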
An asterisk follows results filed as active; ? = inconclusive; nt = no result shown; [ ] = remark or other dose. Calls follow the shape of the dose curve; as a rule, active = well fitted curve in the direction sought with a large enough effect; inconclusive = small, poorly fitted or top-dose-only effect, or another doubt; inactive = no such curve, though single readings can be large; an effect the other way counts as inactive or inconclusive. Potency is read from the fitted curve at half-maximal effect.

SMILES	Rab9 promoter act	NPC1 prom act	FLuc modulator	SMN2 splice enh	KinaseGlo FLuc	ELG1 genotox
[O-][N+]1(CC[N+]2([O-])CCCCC2)CCCCC1	nt	nt	nt	-8.0%[9.22 µM]	0.9%[7.66 µM]	nt
Cn1c(N/N=C/c2c[nH]c3ccccc23)nc2ccccc21	?	?	1.51µM*	-108.7%	-6.8%	7.2%
Cc1cc(C)c2c(N=NN3CCCCC3)[nH]nc2n1	22.9%	20.1%	19µM*	1.0%	1.4%	17.3%
O=C(Nc1ccccc1)Nc1ccccc1C(=O)NCC1CC1	-2.9%	-0.9%	15.1µM*	nt	nt	-0.9%
CC(C)(C)c1ccc(C2CC2C(=O)N/N=C\c2ccc[nH]2)cc1 (configuration not stated)	-59.7%	-40.0%	16.9µM*	nt	-5.1%	22.5%
CCOc1ccc(CNCc2c(C(=O)O)c(C)n(Cc3ccc(F)cc3Cl)c2C)cc1	nt	nt	-13.3%	8.2%	nt	nt
N#CC(=C1CCCC1)c1nc(-c2ccccc2)cs1	?	3.16µM*	1.35µM*	15.8µM*	-7.9%	?
O=C(OCc1nnc(-c2ccccc2)o1)c1ccccc1	15.3%	0.7%	15.1µM*	9.3%	-6.1%	1.4%
COc1ccc(CNC(=O)c2ccc3c(c2)CCN3S(=O)(=O)c2ccc(C)cc2)cc1	nt	nt	-1.9%	-22.0%	nt	nt
CC(=O)Nc1ccc(SCC(=O)Nc2ccccc2-c2ccccc2)cc1	-1.7%	3.6%	-2.4%	-29.4%	-0.5%	-0.4%
Cc1ccc(CNC(=O)CCc2nnc3n(C)c(=O)c4sccc4n23)cc1	nt	nt	-4.4%	-0.5%	nt	nt
CCNC(=O)c1ccc(CSc2nc3ccccc3s2)cc1	-0.9%	6.1%	5.36µM*	nt	nt	10.7%
O=Cc1ccc(OCc2ccc3c(c2)OCO3)cc1	2.3%	17.3%	4.78µM*	nt	nt	18.3µM*
CC(=O)OCC(=O)[C@@]1(O)CCC2C3C[C@H](C)C4=CC(=O)C=CC4(C)C3C(O)CC21C (some centres not stated)	nt	nt	nt	nt	3.1%[39.9 µM]	nt
Cc1ccc(/C=C/c2ccc3cccc(O)c3n2)s1	3.16µM*	3.98µM*	2.69µM*	nt	nt	20.6µM*
COc1cc(/C=C(\C#N)c2nc3ccccc3[nH]2)cc(OC)c1O	19.1%	1.5%	12µM*	8.0%	-0.1%	3.7%
CCOc1c(Cl)cc(CNc2ccc3[nH]c(=O)[nH]c3c2)cc1OC	nt	nt	-0.8%	-23.7%	nt	nt
Cc1ccc(Oc2ccc(NC(=O)c3ccco3)cc2)cc1	?	3.16µM*	26.9µM*	2.0%	-3.0%	?
CC(=O)Nc1ccc(N/C(=N\S(=O)(=O)c2ccccc2)c2ccccc2)cc1	9.2%	-1.0%	2.3%	nt	nt	-1.9%
COc1ccc(NC(=O)C2CCCO2)c(OC)c1 (configuration not stated)	16.9%	-1.0%	-1.6%	nt	nt	0.0%
COc1cc(Nc2nc(SCc3cccc(Cl)c3)nc3ccccc23)cc(OC)c1	nt	nt	0.4%	nt	nt	nt
COc1cc(NC(=O)c2cc3nc(C)cc(C)n3n2)c(OC)cc1Cl	1.26µM*	2.51µM*	3.01µM*	11.2µM*	1.9%	?
Cc1ccc(C)c(N2CCN(C(=O)Cn3cnc4sc(C)c(S(=O)(=O)N5CCN(c6ncccn6)CC5)c4c3=O)CC2)c1	nt	nt	11.2%	8.5%	nt	nt
CCCCc1ccc(Nc2ncccc2C#N)cc1	2.82µM*	?	9.53µM*	?	?	?
Cc1ccc(NC(=O)C2CCN(C(=O)c3cccs3)CC2)cc1	-1.5%	-1.9%	-0.8%	nt	nt	1.3%
SMILES	Rab9 promoter act	NPC1 prom act	FLuc modulator	SMN2 splice enh	KinaseGlo FLuc	ELG1 genotox
O=C(NCc1ccccn1)Nc1ccc(Cl)cc1Cl	?	3.16µM*	?	nt	nt	?
CC1Cc2cc(S(=O)(=O)NCc3ccc(F)cc3)ccc2N1C(=O)C1CCC1 (configuration not stated)	nt	nt	-8.6%	nt	nt	nt
O=C(Cc1cccs1)Nc1ccc(Cl)cc1	24.7%	15.4%	?	?	-0.2%	0.9%
O=C(NCc1ccncc1)C(=O)Nc1nc2ccccc2s1	22.5%	-1.1%	15.1µM*	nt	-0.3%	16.4%
N#C/C(=N\Nc1ccc(Cl)cc1)C(=O)c1ccccc1	-10.0%	5.7%	?	-67.2%	-5.3%	-10.4%
CC(C)(C)c1ccc(C(=O)Nc2ccc(C=C(C#N)C#N)cc2)cc1	0.501µM*	?	4.78µM*	?	2.4%	?
Cc1cc(N=Nc2ccc(Cl)cc2)cc(CN2CCOCC2)c1O	-0.3%	-3.8%	16.9µM*	nt	nt	-3.0%
Fc1ccc(NCc2cccnc2)cc1F	2.8%	-1.8%	1.2%	-3.6%	0.4%	4.3%
CCOc1ccc(/C=N/NC(=O)c2cc(-c3ccccc3)nc3ccccc23)cc1O	0.5%	0.5%	15.1µM*	nt	nt	-17.9%
O=C(Nc1cccs1)Nc1cccnc1Cl	-39.5%	0.5%	?	nt	nt	-3.4%
CCOc1ccc(CCNC(=O)Cc2ccc(NC(=O)C3=C(C)OCCS3)cc2)cc1	?	?	4.26µM*	nt	nt	7.0%
COc1ccc(/C=N/Nc2nc(Nc3ccccc3)nc(N3CCCC3)n2)cc1[N+](=O)[O-]	-19.4%	-9.3%	-12.8%	0.2%	-1.2%	?
Oc1ccc(/C=N/Nc2nccnc2Cl)cc1	3.16µM*	3.98µM*	10.7µM*	?	3.55µM*	11.6µM*
O=C(CSc1nnc(NC(=O)c2ccco2)s1)NC1CCCCC1	3.8%	0.8%	19µM*	8.1%	8.0%	5.6%
CCCC(=O)Nc1ccc2c(c1)Cc1ccccc1-2	2.51µM*	1.78µM*	9.53µM*	nt	nt	?

Bioassay records deposited in PubChem by National Center for Advancing Translational Sciences (NCATS).
